# Test results as given in the supplement of paper PMC9694430.
# Where a name gives a salt, the structure may show the parent alone.
# Experiments:
# Assay in all cases: thermal shift delta Tm vs DMSO control; higher = stronger stabilization (binding)
# Settings in all cases: 12.5 µM; protein concentration 2 µM
# [1] = test system: LOC_OS02G45750-cb003
# Method in brief: (§1)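 Heating from 25°C to 95°C at 0.05°C/s, fluorescence was recorded for 19.5 μl wells of 2 μM E. coli-expressed, purified rice kinase domain in 100 mM potassium phosphate pH 7.5, 150 mM NaCl, 10% glycerol and 5 × SYPRO Orange with compound in DMSO. Boltzmann fits gave melting temperatures for this differential scanning fluorimetry assay. The shift reported is the mean of three replicates against the DMSO-only protein.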
# [2] = test system: LOC_OS02G54510-cb004
# Method in brief: as §1
# [3] = test system: LOC_OS03G04050-cb001
# Method in brief: as §1
# [4] = test system: LOC_OS03G12390-cb001
# Method in brief: as §1
# [5] = test system: LOC_OS03G27990-cb004
# Method in brief: as §1
# [6] = test system: LOC_OS03G50450-cb001
# Method in brief: as §1
# [7] = test system: LOC_OS03G50810-cb003
# Method in brief: as §1
# [8] = test system: LOC_OS04G35114-cb001
# Method in brief: as §1
# [9] = test system: T1, LOC_OS04G38480-cb003
# T1 sequence (whole entry): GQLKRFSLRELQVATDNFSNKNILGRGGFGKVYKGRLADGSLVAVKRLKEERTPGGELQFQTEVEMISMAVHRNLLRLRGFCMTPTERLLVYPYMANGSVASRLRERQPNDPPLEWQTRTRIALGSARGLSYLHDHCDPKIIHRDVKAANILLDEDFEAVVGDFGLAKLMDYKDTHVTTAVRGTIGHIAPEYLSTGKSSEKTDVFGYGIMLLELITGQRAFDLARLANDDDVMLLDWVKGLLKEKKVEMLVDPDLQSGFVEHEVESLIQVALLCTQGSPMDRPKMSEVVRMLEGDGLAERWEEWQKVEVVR
# Method in brief: as §1
# [10] = test system: T2, LOC_OS04G41100-cb001
# T2 sequence (whole entry): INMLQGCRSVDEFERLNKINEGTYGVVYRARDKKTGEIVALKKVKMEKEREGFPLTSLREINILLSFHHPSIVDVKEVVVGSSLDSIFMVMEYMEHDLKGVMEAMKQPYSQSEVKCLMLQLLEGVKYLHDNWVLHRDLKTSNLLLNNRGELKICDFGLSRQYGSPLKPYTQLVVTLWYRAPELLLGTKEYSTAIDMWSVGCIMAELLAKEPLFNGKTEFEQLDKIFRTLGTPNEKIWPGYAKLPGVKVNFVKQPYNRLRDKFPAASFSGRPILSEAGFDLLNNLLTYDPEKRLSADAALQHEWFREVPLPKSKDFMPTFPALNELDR
# Method in brief: as §1
# 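Further: purified Escherichia coli-expressed rice kinase domain construct.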
SMILES,thermal shift delta Tm [1] [°C],thermal shift delta Tm [2] [°C],thermal shift delta Tm [3] [°C],thermal shift delta Tm [4] [°C],thermal shift delta Tm [5] [°C],thermal shift delta Tm [6] [°C],thermal shift delta Tm [7] [°C],thermal shift delta Tm [8] [°C],thermal shift delta Tm [9] [°C],thermal shift delta Tm [10] [°C]
Cc1cc(NC(=O)c2cccc(NC(=O)/C=C/CN(C)C)c2)ccc1Nc1nccc(-c2cccnc2)n1,3.5,0.3,1.05,2.05,0.81,1.19,1.1,1.79,1.17,0.83
CNCc1ccc(-c2cc(-c3nc(-c4ccc(S(=O)(=O)C(C)C)cc4)cnc3N)on2)cc1,2.46,0.28,0.32,0.54,0.33,0.34,0.97,4.33,1,0.22
FC(F)(F)c1ccc(/C=C/c2nc(COc3ccc(CCCCn4ccnn4)cc3)co2)cc1 [Mubritinib (TAK 165)],0.54,0.1,0.37,0,0.51,0.76,0.3,0.27,0.25,0.36
O=C(Nc1c[nH]nc1-c1nc2ccc(CN3CCOCC3)cc2[nH]1)NC1CC1,8.3,2.96,1.22,7.72,6.08,3.92,6.02,5.39,3.78,8.54
O=C(NOC[C@H](O)CO)c1ccc(F)c(F)c1Nc1ccc(I)cc1F,0.77,0.16,0.43,0.47,0.21,0.26,0.28,-0.05,0.76,0.78
CNC(=O)c1cc(Oc2ccc(NC(=O)Nc3ccc(Cl)c(C(F)(F)F)c3)cc2)ccn1 [Sorafenib Tosylate],2.62,1.95,0.83,1.41,0.39,0.77,1.06,0.98,2.2,1.53
CCNC(=O)Nc1ccc(-c2nc3c(c(N4CCOC[C@@H]4C)n2)CCN(C2COC2)C3)cc1,1.07,0.26,0.61,-0.06,0.78,0.68,0.23,0.56,-0.03,0.46
COc1ccc(S(=O)(=O)N(C(C)=O)c2ccccc2/C=C/c2cc[n+]([O-])cc2)cc1,-0.35,-0.24,0.19,0.13,-0.03,0.17,0.09,0.01,0.55,0.61
CN1CCN(c2nc(C3=C(c4c[nH]c5ccccc45)C(=O)NC3=O)c3ccccc3n2)CC1 [Sotrastaurin],1.74,0.21,0.22,0.18,0.49,0.36,1.38,1.49,0.76,0.51
Cc1cc(Nc2nc(N[C@@H](C)c3ccc(F)cc3)c(C#N)cc2F)n[nH]1,4.55,2.52,0.11,4.41,0.57,1.39,4.44,1.88,2.31,1.28
COc1ccc(-c2cc3c(C)nc(N)nc3n([C@H]3CC[C@H](OCCO)CC3)c2=O)cn1,0.52,0.05,0.5,0.41,0.17,0.14,0.45,0.77,1.08,0.32
CC(C)Nc1cc(-c2c[nH]c(C(=O)N[C@H](CO)c3cccc(Cl)c3)c2)c(Cl)cn1,0.06,0.08,0.57,1.86,0.44,0.2,0.3,1.54,1.63,1.97
N#Cc1ccc2ncnc(NCCc3ccccc3)c2c1 [Senexin A],1.15,0.03,0.34,1.84,0.37,0.68,0.83,1.3,1.69,0.25
C=CC(=O)Nc1cccc(Nc2nc(Nc3ccc(NC4CN(CCF)C4)cc3OC)ncc2C(F)(F)F)c1,0.83,0.67,0.56,8.48,0.5,0.39,1.26,0.98,0.06,0.29
COc1ccc(CCNCc2ccc(OCc3ccc(Cl)nc3)c(OC)c2)cc1OC,-0.45,0,0,-0.53,0.12,-0.17,0.18,0.23,0.05,0.41
C[C@H]1CNC(=O)c2cnn3ccc(nc23)N[C@H](C)c2cc(F)ccc2O1,3.54,6.11,0.53,0.55,0.55,0.87,2.52,2.45,3.37,0.09
O=C(Cc1ccc(-c2ccc(OCCN3CCOCC3)cc2)cn1)NCc1ccccc1,0.29,0.08,0.31,0.07,0.38,0.47,0.43,0.43,0.12,0.27
CN(C)C/C=C/C(=O)Nc1ccc(C(=O)Nc2cccc(Nc3ncc(Cl)c(-c4c[nH]c5ccccc45)n3)c2)cc1,6.63,2.87,0.82,10.8,4.72,5.94,5.98,1.96,4.69,1.76
CCS(=O)(=O)N1CCN(c2ccc(Nc3ncc(C(N)=O)c(NC4CC4)n3)cc2)CC1,8.46,4.48,0.19,6.9,5.89,5.37,4.92,6.29,2.13,2.54
C[C@@H](Oc1ccc2[nH]nc(/C=C/c3cnn(CCO)c3)c2c1)c1c(Cl)cncc1Cl,13.1,7.93,0.05,10.5,9.48,6.65,6.58,12.3,5.56,1.48

SMILES,thermal shift delta Tm [1] [°C],thermal shift delta Tm [2] [°C],thermal shift delta Tm [3] [°C],thermal shift delta Tm [4] [°C],thermal shift delta Tm [5] [°C],thermal shift delta Tm [6] [°C],thermal shift delta Tm [7] [°C],thermal shift delta Tm [8] [°C],thermal shift delta Tm [9] [°C],thermal shift delta Tm [10] [°C]
CC(C)N(CCC(=O)c1ccc2ccccc2c1)Cc1ccccc1,-0.52,-0.55,0.06,-6.73,-1,0.58,-1.55,-1.2,0.27,2.52
CC(C)S(=O)(=O)c1ccc2nccc(Nc3ccc4scnc4c3)c2c1,1.88,0.89,0.51,0.9,0.22,0.37,0.61,2.38,2.44,0.32
CNC(=O)c1ccc(C)c(-n2c(C)cc(OCc3ccc(F)cc3F)c(Br)c2=O)c1,0.5,0.06,0.28,0.6,0.15,0.27,0.59,0.14,0.62,0.73
CCOc1cc2ncc(C#N)c(Nc3ccc(OCc4ccccn4)c(Cl)c3)c2cc1NC(=O)/C=C/CN(C)C [Neratinib (HKI-272)],4.68,0.16,0.41,0.55,1.01,0.39,1.2,5.53,1.27,0.15
CCn1c(N)c(C(=O)NC)c(=O)c2ccc(C#CC(C)(O)COC)nc21 (stereo not given),1.5,-0.18,0.43,1.63,0.43,0.79,0.85,1.56,0.68,0.29
Cc1csc(-c2nnc(Nc3ccc(Oc4ncccc4-c4ccnc(N)n4)cc3)c3ccccc23)c1,1.33,0.9,0.3,0.26,0.96,0.26,0.96,1.18,2.54,1.68
Cc1cc([C@@H](C)Nc2ccccc2C(=O)O)c2nc(N3CCOCC3)cc(=O)n2c1,0.61,0.49,0.29,0.3,0.29,0.63,0.56,0.73,0.55,0.37
COc1ncc(-c2cc(-c3ncc(CN4C[C@@H](C)O[C@@H](C)C4)o3)c3cn[nH]c3c2)cc1NS(C)(=O)=O,0.86,0.25,0.39,-0.09,0.23,0.64,0.71,1.06,0.79,0.49
COc1cc(-c2cc(-c3ccc(N4CCNCC4)cc3)cnc2C)cc(OC)c1OC,2.4,0.19,0.41,-0.01,0.29,0.65,0.51,2.27,1.94,0.29
CCn1c(C(=O)N(C2CC2)C2CC2)cc2c3c(ncn3C)c(Nc3cc(C)n(C)n3)nc21,1.23,0.33,0.44,1.55,0.13,0.66,1.38,2.5,1.2,0.58
C=CC(=O)Nc1ccc2ncnc(Nc3ccc(OCc4cccc(F)c4)c(Cl)c3)c2c1,2.15,0.29,1.39,2.82,1.09,1.56,1.76,1.62,4.58,1.61
CNC(=O)c1cc(Oc2ccc(NC(=O)Nc3cc(C(C)(C)C)nn3-c3ccc4ncccc4c3)c(F)c2)ccn1 [Rebastinib (DCC-2036)],12.3,6.64,0.59,5.55,0.52,0.33,5.06,0.84,2.8,5.27
O=c1cc(N2CCOCC2)oc2c1ccc1ccccc12,0.57,0.45,0.58,1.07,0.27,0.43,0.29,0.64,2.01,0.31
O=C1CCc2c(Oc3ccc4c(c3)[C@@H]3[C@H](O4)[C@H]3c3nc4cc(C(F)(F)F)ccc4[nH]3)ccnc2N1 [Lifirafenib (BGB-283)],2.06,5.22,0.52,0.76,0.6,0.51,0.57,0.81,3.35,0.63
CC1(C)C=Cc2c(ccc3c2OC[C@@H](c2ccc(O)cc2O)C3)O1 [Glabridin],0.34,-0.24,0.88,0.93,0.6,0.36,0.74,0.79,1.12,0.7
COc1cc2nccc(Oc3ccc(NC(=O)C4(C(=O)Nc5ccc(F)cc5)CC4)cc3)c2cc1OC [Cabozantinib malate (XL184)],0.86,0.27,0.7,0.1,0.34,0.45,0.59,0.52,1.59,0.69
O=C1NC(=O)/C(=C/c2ccc(-c3ccc(F)cc3O)o2)S1,2.33,0.67,1.72,5.37,1.51,3.59,2.55,4.85,4.16,1.17
Cc1c(Cn2c(C)nc3c(C(=O)O)cc(N4CCOCC4)cc32)cccc1C(F)(F)F,0.34,0.11,0.14,-0.17,0.07,0.48,0.29,0.99,0.75,0.4
COc1cc2c(Nc3ccc(NC(=O)c4ccccc4)cc3)ncnc2cc1OCCCN1CCOCC1,2.66,0.37,0.55,0.43,0.34,0.3,1.85,2.46,0.65,0.59
